The whole screen tested about 69,000 compounds, of which about 8,600 (12%) showed an effect of 50% or more. This excerpt belongs to a sample that is enriched for strong results.
The molecules below were run on Plasmodium berghei (assay: Screen against P. berghei liver stage (PbLuc), transformed with Luciferase, at 10uM). Conditions: tested at 10 uM.
Format: functional, HepG2

| SMILES | INHIBITION |
| --- | --- |
| c1cn(-c2ccc(CN3CCOC(Cn4cncn4)C3)cc2)cn1 (configuration not stated) | 27.6% |
| COCCNC(=O)[C@H]1C[C@@H]2CCN(c3nncs3)C[C@H]2O1 | 18.5% |
| CCc1noc(C2CCCCN2C(=O)c2ccccc2)n1 (configuration not stated) | -45% |
| O=C(CCc1nnc(-c2ccccc2)o1)N1CCCC1c1ccccn1 (configuration not stated) | 17.8% |
| CC(C)c1cccc(N2CCCC3(CCC(=O)N(C4CC4)C3)C2)n1 (configuration not stated) | 50.5% |
| Cn1cc(CN2CC[C@H]3OCC[C@@H](C(=O)NC4CCCC4)[C@@H]3C2)cn1 | 10% |
| CNC(=O)c1ccc(Cn2ccnc2S(C)(=O)=O)cc1 | 20.5% |
| COCC(=O)NC(C)c1cccc(Br)c1 (configuration not stated) | -60.9% |
| O=C(C1CC1)N1CCC(c2nc(O)c3c(n2)CN(C2CCCC2)CC3)C1 (configuration not stated) | 5.11% |
| Cc1nn(CN(CC(C)C)C2CC2)c(=O)c2noc(C)c12 | -199% |
| CC(C)CN1CCC2(C=C(C(=O)N(C)C)c3ccccc32)CC1 | 30.3% |
| NC(=O)N1CCCN(CC(=O)NCCc2c(F)cccc2F)CC1 | -52.1% |
| CC(C)[C@H](N)C(=O)N1CCCC(C2=Nc3ccccc3S(=O)(=O)N2)C1 (some centres not stated) | 26.4% |
| CN1CCc2c(c(COc3cncnc3)nn2CC2CC2)C1 | 24.6% |
| CNC(=O)C(NC(=O)c1ccn(C)c(=O)c1)c1ccccc1 (configuration not stated) | -25.9% |
| c1ccc2c(c1)CC(n1ccnc1-c1cc3n(n1)CCCNC3)CO2 (configuration not stated) | 18.5% |
| Cc1ccnc(CC(C)N(C)c2cc(CN)nc(C)n2)c1 (configuration not stated) | 66.5% |
| Cc1ccc(NC(=O)N2C[C@@H]3CC[C@H]2CN(Cc2cscn2)C3)cc1 | -28.6% |
| Cc1cc(C(=O)NCc2cnn(C)c2C)nc(N2CCCCCC2)n1 | -7.53% |
| Cn1c(N)c2c(=O)n(C)c(-c3ccccc3)cc2c(C#N)c1=O | 0.868% |
| CN(C)C(=O)C1SCCc2ccccc21 (configuration not stated) | 38.9% |
| COc1ccc(NC(=O)c2cccc(CN3CCCC3C)c2)cc1OC (configuration not stated) | 42.6% |
| CN(CCS(=O)(=O)c1cc(Cl)ccc1Cl)CC(=O)Nc1cccc(F)c1 | 59.4% |
| Cc1c(C(=O)NC2CCCOC2)nnn1-c1ccc(Cl)cc1F (configuration not stated) | 55.5% |

| SMILES | INHIBITION |
| --- | --- |
| CNC(=O)c1cccc(CNC(C)c2cc(C)ccc2OC(F)F)c1 (configuration not stated) | 51.5% |
| CN(C)c1nc2c(c(N(C)Cc3n[nH]c4c3CCCCC4)n1)CCNC2 | 26.8% |
| O=C(c1cc2c(s1)CCOC2)N1CCCC1Cn1cccn1 (configuration not stated) | 8.64% |
| Cc1occc1C(=O)N1CCO[C@H]2[C@H](OCc3cccnc3)CC[C@@H]21 | 34.4% |
| COc1nc(C)ccc1CNC(=O)NC(c1ncc(C)s1)C1CC1 (configuration not stated) | -21.1% |
| CNc1cccc(C2CCCN(C(=O)c3coc(C)n3)C2)n1 (configuration not stated) | 41.2% |
| O=S(=O)(NCCCn1cncn1)c1ccc2c(c1)CCC2 | -58.1% |
| CCOCCCNC(=O)NC(C)c1ccc(-n2cncn2)cc1 (configuration not stated) | -31.4% |
| Cc1cnc(-c2nc(C3CCCN(Cc4ccccc4C)C3)no2)cn1 (configuration not stated) | 25.75% |
| O=C(c1cc(-n2cccn2)ccn1)N1CCOc2ccc(F)cc21 | 23.3% |
| CCCN1CCN(Cc2cccc(OCC(N)=O)c2)[C@H]2CS(=O)(=O)C[C@H]21 | 36.8% |
| Cc1nc(CNC(=O)Nc2cc(F)ccc2OC(F)F)no1 | 5.91% |
| CC(Nc1ncnc2c1NC(=O)CN2)c1ccccn1 (configuration not stated) | 14.3% |
| CN1CC[C@H](c2nnc(-c3cncn3C)o2)C1 | 61.5% |
| CN1CCN(C(=O)c2cc(C#N)cs2)c2ccccc2C1 | -91.4% |
| COCCN1CCC(NC(=O)C(C)C)CC1 | -34.4% |
| O=C(N[C@@H]1CCN(Cc2cccc3nonc23)C[C@H]1O)c1cccnc1 | 12.9% |
| Cc1cc(CNc2ccccc2Cl)no1 | -38.9% |
| COCCNC(=O)Nc1cccc(COCCOC(C)C)c1 | 18.6% |
| Cc1nc(CCCNC(=O)c2c(F)cccc2Br)n[nH]1 | 39.6% |
| COCc1noc(Cn2c(C3CC3)nc3ccccc32)n1 | 39.2% |
| Cc1ccc(S(=O)(=O)NC2CNC(=O)C2)cc1C (configuration not stated) | 38.5% |
| Cc1cnn(CC2CCCN2c2ncnc3ccsc23)c1 (configuration not stated) | 47.7% |
| CC(C)c1ccc(OCCC(=O)N2CCC(C(=O)N(C)C)CC2)cc1 | -37.55% |

| SMILES | INHIBITION |
| --- | --- |
| CC(C)CCCC1CN(C(=O)c2cnc[nH]2)CCO1 (configuration not stated) | -10.5% |
| Cc1ccc(-c2ncc(C(=O)NCCNC(=O)C(C)C)s2)c(C)c1 | -10.9% |
| COc1cccc(OC)c1C(C(=O)O)N(C)Cc1c(C)n[nH]c1C (configuration not stated) | 53.3% |
| O=C(c1sccc1C1CC1)N1CCN(c2nccs2)CC1 | 36.3% |
| CCC(=O)c1ccc(Br)cc1NN1c2cc(Br)ccc2C(=O)C1(C)OC (configuration not stated) | 70.6% |
| Cc1cc(C)n(-c2ccc(CNCc3ccc(C)o3)cn2)n1 | 34.75% |
| Nc1nc2cn(C3CCCC3)c(=O)c-2c[nH]1 | 51.8% |
| O=C(C1CC1)N1CCC2(CC1)CNCc1ccccc12 | 74.8% |
| O=C(CCn1ncc2ccccc21)N1CCCC(Cc2cccnc2)C1 (configuration not stated) | 53% |
| Cn1nnnc1SCC1COc2ccccc2O1 (configuration not stated) | 35.2% |
| CC(C)NC(=O)C1CCc2nnc(CNC(=O)c3cccnc3)n21 (configuration not stated) | -57.8% |
| CCC(C)(C)NC(=O)CSCc1ccc(S(=O)(=O)N(C)C)o1 | 3.73% |
| COCCCC1CCCCN1Cc1cn2cc(C)ccc2n1 (configuration not stated) | -17.2% |
| COCCN1CCCC2(CCN(Cc3nnc(C4CC4)o3)C2)C1=O (configuration not stated) | 51.2% |
| Cc1nn(C)c2cnn(CCCNS(=O)(=O)Cc3ccccc3)c12 | 41.6% |
| CC(O)CNC(=O)Nc1ccc(Br)cc1Br (configuration not stated) | 29.1% |
| CC(C)CN1C[C@@H]2C[C@H](C(=O)N3CCCC3)[C@H](C1)O2 | 31.5% |
| O=C(NCc1ccccc1)[C@H]1C[C@H]2CN(C(=O)NC3CCCC3)C[C@@H]1O2 | 7.65% |
| O=C(c1cc2ccccc2[nH]1)N1CCC(Nc2cccnn2)CC1 | 31.2% |
| Cc1ccc2nc(C)cc(NCCNS(=O)(=O)c3cccnc3)c2c1 | 39.7% |
| CNc1cc(N2CCCC2CNCc2cnc(C)cn2)ncn1 (configuration not stated) | 7.7% |
| Cc1ccc(-c2noc(CCC(=O)NC(C)Cn3cccn3)n2)cc1 (configuration not stated) | 22.6% |
| c1ccc(COCCN2CCc3[nH]cnc3C2c2ccco2)cc1 (configuration not stated) | 63.3% |
| Cc1cc(-c2cnn(CCNC(=O)c3cccnc3)c2C2CC2)on1 | 38.7% |

— ChEMBL document CHEMBL4513216, “Probing the Open Global Health Chemical Diversity Library for Multistage-Active Starting Points for Next-Generation Antimalarials” (ACS Infect Dis, 2020)
